A selection: hits, their analogues and other compounds. The true share with any hit is near 21%.
Pf growth 48h: inhibits P. falciparum growth in the first generation, 48 h. P. falciparum luciferase growth in erythrocytes, 48 h. Potency, µM (titrated, usually from 28.7 µM), actives largely listed as inhibitors. 310,000 compounds, 5.9% hits. AID 504832
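Luminescence readout; reporter = integrated firefly luciferase in P. falciparum. RBC culture at 2% hematocrit, 0.1% parasitemia final, 37 C/5% CO2; decreased signal taken as growth inhibition.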
Shiga inhibitor: blocks Shiga toxin action in Vero cells. Vero cells, Shiga toxin protein synthesis inhibition reporter. inhibition, % at 38.7 µM. 290,000 compounds, 9.2% hits. AID 2315; in the data active = inhibition mostly above about 28%, no sharp cut-off; inactive = mostly below about 43%
Pf growth 96h: P. falciparum growth inhibition at 96 hours. AID 504834. P. falciparum luciferase reporter growth, 96 h. 320,000 compounds, 6.9% hits. Potency, µM (doses to about 28.7 µM), hits mostly inhibitors
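96 h incubation, 37 C, 5% CO2, of luciferase-reporter P. falciparum-infected RBCs (2% hematocrit, 0.05% parasitemia final) with test compounds; endpoint luminescence.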
NS1 inh: inhibitors of influenza NS1 protein function. Potency, µM (top dose mostly 46.1 µM). 270,000 compounds, 0.4% hits. AID 2326; calls by dose curve; also: actives are rising curves; nearly all actives have a fitted effect of over 50% in size
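Read-out: OD600 growth recovery of NS1-expressing budding yeast. Cells grown overnight at 30C in -URA glucose medium, washed, resuspended and diluted 1:100 in 2% galactose assay medium, pH 6.0. Same strain lacking NS1 served as positive control.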
Cycloheximide cs: affects cycloheximide protein synthesis inhibition readout, counter-screen. cell reporter, cycloheximide protein synthesis inhibition counterscreen. max response, %. 300,000 compounds, 12% hits; in the data active = max response mostly above about 13%, no sharp cut-off; inactive = mostly below about 14%; also: read at 38.3 µM for the half of the compounds with a filed dose
A number is an active result; - = inactive; ? = inconclusive; . = no result given; ! = a repeat was not active; [ ] = another dose, or the depositor's remark. Unless noted, calls follow the shape of the dose curve; as a rule, active = well fitted inhibition curve with a large enough effect; inconclusive = small, poorly fitted or top-dose-only effect, or another doubt; inactive = no such curve, though single readings can be large or run the other way.

SMILES | Pf growth 48h | Shiga inhibitor | Pf growth 96h | NS1 inh | Cycloheximide cs
O=C(CCOc1ccccc1F)N1CCN(c2ccccc2O)CC1 | - | 70 | - | . | 31
Cc1cc(C)cc(C(=O)NC(=S)Nc2ccc(Cc3ccncc3)cc2)c1 | ? | - | - | - | -
Cc1occc1C(=O)Nc1ccccc1 | . | 32.6 | . | . | 27.5
O=C(NN=C1CCCC1)c1cc(-c2ccc(F)cc2)nc2ccccc12 | - | - | ? | . | -
CC(=O)c1ccc(NC(=O)C2CC(=O)N(Cc3ccccc3)C2)cc1 (centres undefined) | - | 101 | . | - | 29
O=S(=O)(c1ccccc1)N(CC(O)Cn1c2ccccc2c2ccccc21)c1ccccc1 (centres undefined) | ? | - | 2.3µM | - | -
COc1ccccc1C(=O)Nc1ccnn1C1CCN(C/C=C/c2ccc(F)cc2)CC1 | 12µM | - | - | - | -
Cc1cc(=S)nc(-c2ccccn2)[nH]1 | 10µM | - | 3.7µM | - | -
O=S(=O)(c1ccc(NC(=S)NCc2ccc(F)cc2)cc1)N1CCOCC1 | ? | - | ? | - | -
Cc1c(C(=O)Nc2ccncc2)oc2ccccc12 | - | - | . | - | 34.8
COc1cccc(NC(=O)CSc2nc3n[nH]c(C)c3c(=N)n2-c2cccc(OC)c2)c1 | 10µM | - | - | - | -
CCN(CC)c1ccc2cc(NC(=O)CCC(=O)O)c(=O)oc2c1 | ? | - | ? | - | -
CCOC(=O)c1c(NC(=O)c2cccs2)sc(C)c1CC | ? | - | ? | - | -
C=CCNC(=O)C1CC(=O)N(c2ccc(OCC(=O)Nc3ccc(C)cc3)cc2)C1 (centres undefined) | - | - | -[5.75 µM] | - | -
C/C(=N\NC(=O)c1cccnc1)c1ccccc1 | - | - | ? | - | 13
COc1cc(/C=N/n2cnnc2)ccc1OS(=O)(=O)c1ccccc1[N+](=O)[O-] | - | - | - | - | -
CCCCn1nc(C(=O)Oc2ccc3c(C)cc(=O)oc3c2)c2ccccc2c1=O | ? | - | ? | - | -
CCOC(=O)C1=C(CC)NC2=C(C(=O)CCC2)C1c1ccc(OC)c(OC)c1 (centres undefined) | 7.4µM | - | . | - | -
Nc1cc(=O)n(Cc2ccccc2)c(=O)n1-c1ccc(Cl)cc1 | 10.4µM | - | ? | - | -
COC(=O)/C=C/c1ccccc1CN1[C@@H](CC(=O)OC)c2ccccc2S1(=O)=O | ? | . | - | . | .
Cc1cccc(C)c1NC(=O)CCCSc1nc2ccccc2s1 | - | - | - | - | -
CCCCOc1cccc(-c2nnc(N)s2)c1 | - | - | - | - | 25
Cc1cc(NC(=O)c2ccc(NC(=O)C3CCCO3)cc2)ccc1Br (centres undefined) | - | 74 | - | - | 42
Cc1c(/C(O)=C2/C(=O)C(=O)N(CCN3CCOCC3)C2c2cccs2)cnn1-c1ccccc1 (centres undefined) | - | 86 | - | - | 40
COc1ccc(Cn2c(-c3ccc(OC)c(O)c3)nc3ccccc32)cc1O | - | 75.2 | - | - | 26.8
SMILES | Pf growth 48h | Shiga inhibitor | Pf growth 96h | NS1 inh | Cycloheximide cs
Cn1c(=O)c(-c2cc(Br)ccc2N)nc2ccccc21 | . | - | - | - | 33
CC(=O)c1cccc(NC(=O)CCn2c(=O)oc3ccccc32)c1 | - | - | - | - | -
c1ccc(-c2noc(CN3CCN(C(c4ccccc4)c4ccccc4)CC3)n2)cc1 | ? | - | - | - | -
O=c1c2c3c(sc2nc2n1CCCC2)CCC3 | - | - | - | - | -
N/C(=N\NC(=O)c1sccc1OCc1ccc(Cl)cc1Cl)c1ccccn1 | 3.3µM | - | ? | - | -
O=S(=O)(Nc1cccc(-c2ccc(N3CCCCCC3)nn2)c1)c1ccccc1F | - | 110 | 15µM | - | 32
Cc1ccccc1NC(=O)C1(NC(=O)c2cccc(N3C(=O)CSC3c3ccccc3)c2)CCCCC1 (centres undefined) | 12µM | - | ? | - | -
CCCCNC(=O)c1onc(CSc2ccc(F)c(F)c2)c1C(=O)O | - | - | - | - | -
CCN(CC(=O)Nc1cccc(C#N)c1)CC(=O)Nc1cccc(OC)c1 | - | - | ? | . | -
COc1cccc(CN(C)C(=O)C23CC4CC(CC(C4)C2)C3)c1 | - | - | - | - | -
COc1ccc(-c2nnc3ccc(SCC(=O)N4CCOCC4)nn23)cc1 | - | - | - | ? | -
CCOc1ccccc1NC(=O)CNC(=O)CNC(=O)Cc1ccccc1 | - | - | ? | - | -
Cc1ccc(/C=C/S(=O)(=O)NCC(=O)OCC(=O)N2CC(=O)Nc3ccccc32)cc1 | - | - | - | - | -
CCC(C)c1ccc(NC(=O)N2CCOCC2)cc1 (centres undefined) | - | 68 | - | - | 41
Cc1cc(=O)[nH]c(Nc2cccc(C(F)(F)F)c2)n1 | ? | - | 13µM | - | -
CCC(NC(=O)/C(=C\c1ccc2c(c1)OCO2)NC(C)=O)C(=O)O (centres undefined) | - | - | - | - | -
COc1cccc2cc(C(=O)Nc3ccccc3C)/c(=N/O)oc12 | - | 89.3 | - | - | 27.9
COc1ccccc1N(CC(=O)Nc1cc(C)on1)S(=O)(=O)c1cccs1 | . | . | . | - | .
COCCCn1c(=O)c2sccc2n2c(CCCC(=O)NCc3ccc(F)cc3)nnc12 | ? | - | - | - | -
COc1ccc2[nH]c(=O)c(CN(Cc3cccs3)Cc3nnnn3C(C)(C)C)cc2c1 | ? | - | - | - | -
O=C(COc1ccccc1[N+](=O)[O-])c1ccccc1 | ? | - | - | - | 24.9
CC1(NC(=O)CC[N+](C)(C)CCO)CS(=O)(=O)CC1S(=O)(=O)[O-] (centres undefined) | - | - | - | ? | -
Cc1noc(NC(=O)c2cccc(C(F)(F)F)c2)c1Cl | - | - | - | - | -
O=C(Cc1cccs1)Nc1ccc(N2CCOCC2)cc1 | . | 111 | - | - | 24
O=C(COC(=O)c1ccc2ccccc2c1)NCCCc1ccccc1 | - | - | - | - | -
SMILES | Pf growth 48h | Shiga inhibitor | Pf growth 96h | NS1 inh | Cycloheximide cs
CCn1c(COc2ccccc2Cl)nnc1SCC(=O)Nc1ncccc1C | - | - | - | - | -
COc1ccc(C(=O)N2CCCC2=O)cc1 | - | - | 13.5µM! | - | -
Nc1ccc(Br)c[n+]1Cc1cccc2cccnc12 | ? | - | 10.4µM | - | -
Cc1cc(C)nc(SCC(=O)c2ccc(F)c(C)c2)n1 | ? | - | - | - | 11
Cc1cccc(CSC2=NCCN2S(=O)(=O)c2ccc(F)cc2)c1 | - | - | ? | - | -
O=C(Cn1nc(Cc2ccncc2)c2ccccc2c1=O)Nc1cccnc1Cl | - | - | - | - | -
CN1C(=O)C(CC(=O)Nc2ccc(F)cc2)N(CCCc2ccccc2)C1=S (centres undefined) | ? | - | ? | - | -
CN(C)c1ccc(C(=O)OCC(=O)NCCC2=CCCCC2)cc1 | - | - | - | . | -
COc1ccc(NC(=O)CSc2ccccc2)c(OC)c1 | - | 83 | ? | - | 43
Cc1nc2ccccc2c(=O)n1/N=C/c1cccs1 | - | - | - | . | 25

High-throughput results (PubChem BioAssay)
